Molecules are shown by their SMILES.

The target of test [1] is Tyrosine-protein kinase SYK (Homo sapiens) (UniProt P43405). Particulars: at 1 µM.
Test [2] deals with T1, Tyrosine-protein kinase Tec (Homo sapiens) (UniProt P42680).
T1 sequence (whole entry): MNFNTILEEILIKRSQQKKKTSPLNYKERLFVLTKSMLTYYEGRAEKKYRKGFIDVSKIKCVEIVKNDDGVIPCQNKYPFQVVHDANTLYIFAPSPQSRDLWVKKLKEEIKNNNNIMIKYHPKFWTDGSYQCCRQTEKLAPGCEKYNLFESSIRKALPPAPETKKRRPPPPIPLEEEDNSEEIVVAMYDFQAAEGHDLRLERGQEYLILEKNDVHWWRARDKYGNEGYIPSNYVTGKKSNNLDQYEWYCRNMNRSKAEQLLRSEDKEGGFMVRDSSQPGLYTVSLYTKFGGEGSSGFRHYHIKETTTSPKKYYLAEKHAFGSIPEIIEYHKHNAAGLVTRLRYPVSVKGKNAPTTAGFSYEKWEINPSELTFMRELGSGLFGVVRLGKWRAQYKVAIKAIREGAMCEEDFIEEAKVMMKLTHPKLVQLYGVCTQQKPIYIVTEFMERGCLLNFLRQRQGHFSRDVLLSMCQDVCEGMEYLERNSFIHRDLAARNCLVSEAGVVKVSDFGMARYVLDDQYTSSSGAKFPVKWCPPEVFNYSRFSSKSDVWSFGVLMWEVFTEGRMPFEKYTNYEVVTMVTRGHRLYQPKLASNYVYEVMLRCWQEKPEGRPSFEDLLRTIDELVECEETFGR
Particulars: at 0.1 µM.

Test [3] concerns the target T1, Tyrosine-protein kinase Tec (Homo sapiens). The note with it: at 1 µM.
Test [4] concerns the target Angiopoietin-1 receptor (Homo sapiens) (UniProt Q02763). Particulars: at 0.1 µM.
The target is the same in test [5]. The note with it: at 1 µM.
Test [6] addresses T2, Non-receptor tyrosine-protein kinase TNK1 (Homo sapiens) (UniProt Q13470).
T2 sequence (whole entry): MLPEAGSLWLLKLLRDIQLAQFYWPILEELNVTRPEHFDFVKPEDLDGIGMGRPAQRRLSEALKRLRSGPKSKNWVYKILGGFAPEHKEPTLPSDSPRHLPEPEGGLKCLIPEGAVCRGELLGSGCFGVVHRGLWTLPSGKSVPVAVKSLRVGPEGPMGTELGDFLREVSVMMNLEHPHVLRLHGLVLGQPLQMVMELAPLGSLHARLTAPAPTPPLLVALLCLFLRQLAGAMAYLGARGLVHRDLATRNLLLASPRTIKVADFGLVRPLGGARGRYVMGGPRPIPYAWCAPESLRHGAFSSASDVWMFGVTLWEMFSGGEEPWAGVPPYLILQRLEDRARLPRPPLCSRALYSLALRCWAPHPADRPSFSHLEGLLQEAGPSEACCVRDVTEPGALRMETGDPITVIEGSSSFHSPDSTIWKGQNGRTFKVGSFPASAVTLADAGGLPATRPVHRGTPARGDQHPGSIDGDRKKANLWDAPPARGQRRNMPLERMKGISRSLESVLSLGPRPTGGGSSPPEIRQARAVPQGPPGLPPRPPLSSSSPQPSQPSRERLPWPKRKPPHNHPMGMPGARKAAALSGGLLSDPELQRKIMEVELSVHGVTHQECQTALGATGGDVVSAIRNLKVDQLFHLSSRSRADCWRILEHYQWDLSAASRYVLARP
Particulars: at 0.1 µM.

In test [7] the target is T2, Non-receptor tyrosine-protein kinase TNK1 (Homo sapiens). Particulars: at 1 µM.
In test [8] the target is Activated CDC42 kinase 1 (Homo sapiens) (UniProt Q07912). The note with it: at 0.1 µM.
Activated CDC42 kinase 1 (Homo sapiens), sequence (Q07912 whole entry, looked up): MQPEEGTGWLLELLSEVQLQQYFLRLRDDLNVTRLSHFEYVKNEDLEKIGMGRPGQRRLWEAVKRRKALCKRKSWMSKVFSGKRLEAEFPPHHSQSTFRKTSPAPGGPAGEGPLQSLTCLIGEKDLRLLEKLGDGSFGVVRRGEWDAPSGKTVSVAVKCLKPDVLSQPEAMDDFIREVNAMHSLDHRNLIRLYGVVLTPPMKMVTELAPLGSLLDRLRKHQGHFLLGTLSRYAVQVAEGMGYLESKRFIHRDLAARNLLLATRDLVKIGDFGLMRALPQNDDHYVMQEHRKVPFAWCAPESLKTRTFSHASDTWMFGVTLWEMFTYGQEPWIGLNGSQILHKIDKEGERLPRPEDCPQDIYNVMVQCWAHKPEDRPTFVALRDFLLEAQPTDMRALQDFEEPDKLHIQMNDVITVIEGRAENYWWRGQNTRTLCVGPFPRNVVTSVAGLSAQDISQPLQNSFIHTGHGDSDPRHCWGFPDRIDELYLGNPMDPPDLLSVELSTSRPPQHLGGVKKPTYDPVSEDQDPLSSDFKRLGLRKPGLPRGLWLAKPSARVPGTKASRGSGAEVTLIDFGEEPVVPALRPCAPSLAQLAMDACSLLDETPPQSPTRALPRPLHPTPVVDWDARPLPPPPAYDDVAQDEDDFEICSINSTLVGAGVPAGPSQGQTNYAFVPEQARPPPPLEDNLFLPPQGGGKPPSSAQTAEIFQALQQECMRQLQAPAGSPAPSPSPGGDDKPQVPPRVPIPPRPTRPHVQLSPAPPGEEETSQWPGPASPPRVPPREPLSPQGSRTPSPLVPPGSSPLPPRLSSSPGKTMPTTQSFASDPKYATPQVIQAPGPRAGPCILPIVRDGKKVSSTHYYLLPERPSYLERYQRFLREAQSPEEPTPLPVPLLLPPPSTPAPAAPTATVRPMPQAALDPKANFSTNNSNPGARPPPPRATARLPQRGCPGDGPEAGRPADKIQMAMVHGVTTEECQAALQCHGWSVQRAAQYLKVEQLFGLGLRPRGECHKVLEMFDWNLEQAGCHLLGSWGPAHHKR
Test [9] shares this target. Particulars: at 1 µM.
Test [10] has as its target High affinity nerve growth factor receptor (Homo sapiens) (UniProt P04629). The note with it: at 0.1 µM.
Test [11] has the same target. The note with it: at 1 µM.
The target of test [12] is BDNF/NT-3 growth factors receptor (Homo sapiens) (UniProt Q16620). Particulars: at 0.1 µM.
BDNF/NT-3 growth factors receptor (Homo sapiens), sequence (Q16620 32-822 limits assumed): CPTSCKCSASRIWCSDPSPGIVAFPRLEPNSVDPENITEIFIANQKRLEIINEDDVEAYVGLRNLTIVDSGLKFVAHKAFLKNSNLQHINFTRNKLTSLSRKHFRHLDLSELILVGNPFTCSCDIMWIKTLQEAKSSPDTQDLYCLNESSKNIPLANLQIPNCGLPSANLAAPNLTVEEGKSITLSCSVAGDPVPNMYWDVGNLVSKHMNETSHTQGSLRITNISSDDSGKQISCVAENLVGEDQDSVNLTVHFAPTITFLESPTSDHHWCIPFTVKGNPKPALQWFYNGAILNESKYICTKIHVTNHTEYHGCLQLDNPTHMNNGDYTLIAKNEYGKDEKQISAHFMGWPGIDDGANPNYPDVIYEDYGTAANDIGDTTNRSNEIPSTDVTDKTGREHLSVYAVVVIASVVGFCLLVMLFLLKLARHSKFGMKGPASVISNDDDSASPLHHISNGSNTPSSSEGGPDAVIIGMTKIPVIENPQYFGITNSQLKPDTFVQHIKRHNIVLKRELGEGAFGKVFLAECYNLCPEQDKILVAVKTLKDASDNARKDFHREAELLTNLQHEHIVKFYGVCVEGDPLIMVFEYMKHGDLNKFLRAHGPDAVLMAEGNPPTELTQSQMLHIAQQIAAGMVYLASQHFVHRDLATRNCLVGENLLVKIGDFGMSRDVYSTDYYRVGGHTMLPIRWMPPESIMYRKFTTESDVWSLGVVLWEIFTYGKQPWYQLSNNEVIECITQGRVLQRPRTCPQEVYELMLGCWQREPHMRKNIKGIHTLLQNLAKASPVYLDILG
For test [13] the target is unchanged. The note with it: at 1 µM.
The target in test [14] is NT-3 growth factor receptor (Homo sapiens) (UniProt Q16288). Particulars: at 0.1 µM.
NT-3 growth factor receptor (Homo sapiens), sequence (Q16288 32-839 limits assumed): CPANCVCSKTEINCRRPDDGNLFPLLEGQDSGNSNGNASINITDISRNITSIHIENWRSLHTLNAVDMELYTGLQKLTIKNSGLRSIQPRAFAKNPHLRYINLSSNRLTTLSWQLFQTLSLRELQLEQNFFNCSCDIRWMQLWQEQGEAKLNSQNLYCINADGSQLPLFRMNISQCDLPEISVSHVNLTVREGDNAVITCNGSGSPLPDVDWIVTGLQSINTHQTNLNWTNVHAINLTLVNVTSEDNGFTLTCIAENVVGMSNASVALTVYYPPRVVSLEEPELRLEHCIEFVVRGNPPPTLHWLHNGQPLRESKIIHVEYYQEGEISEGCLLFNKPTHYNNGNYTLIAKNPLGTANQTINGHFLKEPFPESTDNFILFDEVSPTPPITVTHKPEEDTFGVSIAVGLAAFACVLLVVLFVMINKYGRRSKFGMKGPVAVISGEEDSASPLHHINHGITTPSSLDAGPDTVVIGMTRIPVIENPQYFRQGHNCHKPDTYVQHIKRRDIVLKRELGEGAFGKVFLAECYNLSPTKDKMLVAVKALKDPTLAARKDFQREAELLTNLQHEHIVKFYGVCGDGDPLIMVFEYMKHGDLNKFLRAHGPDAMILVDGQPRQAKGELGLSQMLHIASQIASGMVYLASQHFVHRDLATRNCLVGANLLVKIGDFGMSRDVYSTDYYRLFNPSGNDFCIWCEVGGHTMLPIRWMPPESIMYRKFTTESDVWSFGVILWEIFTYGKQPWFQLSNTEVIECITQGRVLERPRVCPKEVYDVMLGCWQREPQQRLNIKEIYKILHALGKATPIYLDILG
Test [15] shares this target. The note with it: at 1 µM.
Test [16] concerns the target T3, Tyrosine-protein kinase TXK (Homo sapiens) (UniProt P42681).
T3 sequence (whole entry): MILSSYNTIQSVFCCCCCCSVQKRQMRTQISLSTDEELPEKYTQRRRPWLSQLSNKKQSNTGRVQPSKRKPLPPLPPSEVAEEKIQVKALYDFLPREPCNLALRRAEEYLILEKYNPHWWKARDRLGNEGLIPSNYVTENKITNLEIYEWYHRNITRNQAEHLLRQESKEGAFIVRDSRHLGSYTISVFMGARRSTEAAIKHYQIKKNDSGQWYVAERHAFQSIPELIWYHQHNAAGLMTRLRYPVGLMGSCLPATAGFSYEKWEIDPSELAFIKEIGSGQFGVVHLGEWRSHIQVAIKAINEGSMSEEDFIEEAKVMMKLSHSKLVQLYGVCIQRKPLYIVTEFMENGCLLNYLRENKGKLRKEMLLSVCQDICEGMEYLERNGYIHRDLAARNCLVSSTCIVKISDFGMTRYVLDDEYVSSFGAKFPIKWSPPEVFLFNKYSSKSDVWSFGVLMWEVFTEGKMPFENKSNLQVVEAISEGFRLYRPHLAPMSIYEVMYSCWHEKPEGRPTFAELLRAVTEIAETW
Particulars: at 0.1 µM.

In test [17] the target is T3, Tyrosine-protein kinase TXK (Homo sapiens). The note with it: at 1 µM.
The target in test [18] is Non-receptor tyrosine-protein kinase TYK2 (Homo sapiens) (UniProt P29597). The note with it: at 0.1 µM.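 Also: each value is a mean of the inhibition readings.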
The target of test [19] is T4, Dual specificity protein kinase TTK (Homo sapiens) (UniProt P33981).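 Also: reported figures are mean TTK inhibition at 1 µM.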
T4 sequence (whole entry): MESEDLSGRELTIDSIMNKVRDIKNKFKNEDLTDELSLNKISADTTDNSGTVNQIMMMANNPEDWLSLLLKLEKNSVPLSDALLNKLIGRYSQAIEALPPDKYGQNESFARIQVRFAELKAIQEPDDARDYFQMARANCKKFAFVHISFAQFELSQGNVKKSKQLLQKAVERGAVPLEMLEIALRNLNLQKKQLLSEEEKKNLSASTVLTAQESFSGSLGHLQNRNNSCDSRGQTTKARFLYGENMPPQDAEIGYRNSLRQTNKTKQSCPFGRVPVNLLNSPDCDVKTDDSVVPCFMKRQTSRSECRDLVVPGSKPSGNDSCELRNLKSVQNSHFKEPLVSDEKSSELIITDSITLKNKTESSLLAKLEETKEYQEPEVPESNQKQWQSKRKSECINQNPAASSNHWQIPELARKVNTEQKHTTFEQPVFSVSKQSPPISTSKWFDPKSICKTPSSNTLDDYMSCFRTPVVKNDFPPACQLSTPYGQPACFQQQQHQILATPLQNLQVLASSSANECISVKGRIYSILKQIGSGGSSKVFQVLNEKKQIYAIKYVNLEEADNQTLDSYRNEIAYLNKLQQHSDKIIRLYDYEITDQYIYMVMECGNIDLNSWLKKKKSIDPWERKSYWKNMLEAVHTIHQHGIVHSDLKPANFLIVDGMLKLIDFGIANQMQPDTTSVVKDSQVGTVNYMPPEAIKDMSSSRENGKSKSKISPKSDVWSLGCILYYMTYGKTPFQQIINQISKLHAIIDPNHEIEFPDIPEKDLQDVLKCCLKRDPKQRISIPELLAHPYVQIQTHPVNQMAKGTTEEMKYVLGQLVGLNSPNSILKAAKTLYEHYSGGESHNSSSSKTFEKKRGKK
Particulars: at 1 µM.

Test [20] concerns the target T5, Aurora kinase A (Homo sapiens) (UniProt O14965).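 Also: each reported value is a mean percent inhibition of Aurora-A.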
T5 sequence (whole entry): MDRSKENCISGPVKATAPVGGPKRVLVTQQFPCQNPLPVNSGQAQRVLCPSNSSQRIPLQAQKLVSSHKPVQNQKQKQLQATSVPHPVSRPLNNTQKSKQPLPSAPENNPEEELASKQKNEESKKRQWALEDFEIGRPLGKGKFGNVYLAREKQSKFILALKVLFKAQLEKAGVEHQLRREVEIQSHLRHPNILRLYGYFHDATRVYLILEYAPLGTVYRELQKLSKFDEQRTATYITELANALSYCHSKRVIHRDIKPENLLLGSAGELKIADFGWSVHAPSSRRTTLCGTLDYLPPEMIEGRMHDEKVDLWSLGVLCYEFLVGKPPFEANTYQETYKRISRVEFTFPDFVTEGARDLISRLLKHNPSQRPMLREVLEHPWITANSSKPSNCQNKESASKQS
Particulars: at 0.1 µM.

High affinity nerve growth factor receptor (Homo sapiens), sequence (P04629 33-796 limits assumed): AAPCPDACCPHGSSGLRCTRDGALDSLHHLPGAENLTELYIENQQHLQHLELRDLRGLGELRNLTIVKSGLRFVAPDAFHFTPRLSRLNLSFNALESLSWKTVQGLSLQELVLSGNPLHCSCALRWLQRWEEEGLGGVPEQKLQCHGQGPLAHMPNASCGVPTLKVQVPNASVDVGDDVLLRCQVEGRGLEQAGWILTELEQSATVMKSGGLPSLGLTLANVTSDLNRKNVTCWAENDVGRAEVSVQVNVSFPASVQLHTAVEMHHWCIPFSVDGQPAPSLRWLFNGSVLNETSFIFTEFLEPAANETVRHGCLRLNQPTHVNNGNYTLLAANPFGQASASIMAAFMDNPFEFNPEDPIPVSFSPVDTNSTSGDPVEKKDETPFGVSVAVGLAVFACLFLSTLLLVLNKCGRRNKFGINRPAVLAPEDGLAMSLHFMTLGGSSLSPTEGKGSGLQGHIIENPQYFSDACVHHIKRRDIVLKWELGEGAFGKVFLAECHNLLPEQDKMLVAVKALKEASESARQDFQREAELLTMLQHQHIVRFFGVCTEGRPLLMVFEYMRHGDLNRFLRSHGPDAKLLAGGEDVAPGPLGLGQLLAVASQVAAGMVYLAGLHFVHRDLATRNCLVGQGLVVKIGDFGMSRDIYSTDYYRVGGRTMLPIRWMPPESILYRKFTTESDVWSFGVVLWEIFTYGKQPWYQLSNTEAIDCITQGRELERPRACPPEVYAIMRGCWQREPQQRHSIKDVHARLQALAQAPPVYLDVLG
Angiopoietin-1 receptor (Homo sapiens), sequence (Q02763 whole entry): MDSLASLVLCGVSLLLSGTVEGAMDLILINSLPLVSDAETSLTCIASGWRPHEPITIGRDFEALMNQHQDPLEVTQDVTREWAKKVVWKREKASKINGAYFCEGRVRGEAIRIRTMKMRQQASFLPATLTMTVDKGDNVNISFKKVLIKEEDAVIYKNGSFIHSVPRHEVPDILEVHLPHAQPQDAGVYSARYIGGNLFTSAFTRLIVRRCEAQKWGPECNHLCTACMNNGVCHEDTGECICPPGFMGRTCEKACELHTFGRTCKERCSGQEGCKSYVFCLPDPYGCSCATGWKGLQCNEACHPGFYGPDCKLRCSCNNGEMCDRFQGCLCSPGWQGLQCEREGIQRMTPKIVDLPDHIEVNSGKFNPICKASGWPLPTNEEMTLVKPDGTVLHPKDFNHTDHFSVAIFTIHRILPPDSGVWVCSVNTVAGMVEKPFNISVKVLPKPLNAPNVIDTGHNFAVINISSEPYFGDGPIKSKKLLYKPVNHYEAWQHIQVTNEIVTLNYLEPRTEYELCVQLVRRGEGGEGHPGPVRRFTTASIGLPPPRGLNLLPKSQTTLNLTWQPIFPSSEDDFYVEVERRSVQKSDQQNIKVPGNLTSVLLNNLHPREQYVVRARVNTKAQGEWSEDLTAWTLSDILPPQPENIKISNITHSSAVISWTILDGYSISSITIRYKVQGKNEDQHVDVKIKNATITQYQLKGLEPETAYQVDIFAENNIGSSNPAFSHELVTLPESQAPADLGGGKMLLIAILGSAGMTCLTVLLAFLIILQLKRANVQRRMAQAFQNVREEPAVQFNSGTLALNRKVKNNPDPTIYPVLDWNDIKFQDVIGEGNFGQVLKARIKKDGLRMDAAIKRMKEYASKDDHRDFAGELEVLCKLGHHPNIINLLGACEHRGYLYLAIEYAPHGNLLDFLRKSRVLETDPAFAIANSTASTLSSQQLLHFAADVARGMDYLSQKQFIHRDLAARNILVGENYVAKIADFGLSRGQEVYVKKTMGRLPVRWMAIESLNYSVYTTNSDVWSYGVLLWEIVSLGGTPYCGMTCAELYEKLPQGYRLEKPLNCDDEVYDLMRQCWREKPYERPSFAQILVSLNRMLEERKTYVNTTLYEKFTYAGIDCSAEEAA

For `NCc1ccc(-c2nc(-c3ccc(Cl)c(O)c3)c(-c3ccncc3)[nH]2)cc1`, the inhibition – broadly, the relative decrease from the control value, in per cent – is 1.13% in test [1]; 6.38% in test [2]; 33% in test [3]; 4.33% in test [4]; 21% in [5]; -1.81% in [6]. The inhibition in test [7] is 1.42%; in test [8] it was -0.36%; in [9], -0.9%; in test [10], -4.35%; in test [11], -1.42%; in [12] it was -0.05%. Also, the inhibition in test [13] was 0.73%; in test [14], -0.91%; in [15], 1.61%; in [16] it was 18.9%; in [17], 61.1%; in test [18], 1.75%. Also, the inhibition in test [19] was 7.44%; in test [20], 1.53%.
As to `[O-][S+]1CCN(Cc2ccc(-c3ccc4ncnc(Nc5ccc(OCc6ccccc6)c(F)c5)c4c3)o2)CC1`, the inhibition was -0.11% in test [1]; 3.42% in [2]; 4.7% in test [3]; 2.18% in test [4]; 2.24% in test [5]; 0.61% in test [6]. Moreover, the inhibition was 7.01% in test [7]; 0.67% in [8]; 0.38% in [9]; 1.24% in test [10]; 1.44% in test [11]; 1.84% in [12]. For the same compound, the inhibition in test [13] was 1.51%; in test [14] it was 0.84%; in test [15], 2.26%; in test [16], 2.49%; in [17], 3.34%; in [18], -3.81%. Also, the inhibition in test [19] amounted to 12.9%; in test [20], 2.01%.
On to `Cc1cccc(-c2n[nH]cc2-c2ccc3ncccc3n2)n1`, for which the inhibition in test [1] was -0.38%; in test [2], 0.76%; in test [3] it was 1.51%; in [4] it was 1.2%; in test [5], 3.33%; in [6], -0.63%. The inhibition was 0.33% in test [7]; -0.11% in [8]; 0.91% in test [9]; -1% in [10]; -0.2% in [11]; -0.22% in test [12]. Also, the inhibition in test [13] is 0.79%; in [14] it was 0.22%; in [15] it was -0.92%; in test [16], 1.27%; in test [17], 2.32%; in test [18], -0.15%. In addition, the inhibition in [19] is 3.31%; in test [20] it was 2.76%.
In the case of `COc1ccc(COc2ccc(Cc3cnc(N)nc3N)cc2OC)cc1`, the inhibition in test [1] was determined as 0.65%; in [2] it was 1.62%; in [3], 2.91%; in [4], 2.2%; in test [5] it was 8.78%; in test [6], 0.7%. In addition, the inhibition is -8.3% in test [7]; 2.24% in [8]; 3.64% in test [9]; 32.4% in [10]; 50% in test [11]; 25.7% in test [12]. Also, the inhibition was 75.4% in test [13]; 4.15% in test [16]; 4.97% in test [17]; 3.75% in test [18]; 3.14% in [19]; 4.1% in test [20].
Take `COc1ccc(-c2coc3ncnc(N)c23)cc1`: the inhibition is -0.96% in test [1]; 3.6% in test [2]; 5.59% in test [3]; 2.58% in test [4]; 7.38% in [5]; 0.94% in test [6]. Further, the inhibition in test [7] was -4.86%; in [8], 0.34%; in [9], 1.05%; in test [10], 1.6%; in test [11], 2.06%; in [12], 2.05%. In addition, the inhibition in test [13] was 1.62%; in [14] it was 2.53%; in test [15] it was 2.68%; in [16], 2.99%; in [17], 6.19%; in test [18], -3.01%. For the same compound, the inhibition in test [19] is 11.5%; in test [20] it was 3.09%.
As to `CC1=C(C(=O)Nc2ccc3[nH]ncc3c2)C(c2ccc(Cl)c(Cl)c2)CC(=O)N1` (stereo not drawn), the inhibition in test [1] is 1.43%; in [2] it was 2.26%; in test [3], 6.35%; in test [4], 2.31%; in test [5] it was 4.81%; in [6], -0.39%. The inhibition in test [7] was 9.22%; in [8], 0.3%; in test [9], 1.41%; in [10] it was 2.44%; in test [11], 0.57%; in test [12], 1.67%. Also, the inhibition was -0.28% in test [13]; 2.34% in [14]; 1.92% in test [15]; 1.64% in test [16]; 0.6% in test [17]; 0.3% in [18]. Moreover, the inhibition was 7.89% in test [19] and 9.43% in test [20].
For `COc1ccccc1Nc1ncc(-c2ccccc2)o1`, the inhibition in [1] was -4.41%; in [2], 2.21%; in test [3], 7.28%; in [4], 0.33%; in [5], 6.44%; in test [6], 3.82%. In addition, the inhibition in test [7] was 13.8%; in test [8] it was 0.63%; in test [9] it was 3.33%; in test [10], 1.73%; in test [11] it was 4.51%; in test [12], 4.57%. For the same compound, the inhibition in test [13] was 8.84%; in test [14], 4.02%; in test [15], 9.48%; in [16], 0.91%; in [17] it was 6.86%; in test [18], -6.02%. The inhibition in test [19] was 11.9%; in [20] it was 4.71%.

These data come from ChEMBL document CHEMBL1961873, “Compounds: GSK PKIS; Assays: Nanosyn kinase panel” (2012).
